Read-out in assay [1]: Transforming Growth Factor (TGFB1), TGFB1 (gene 7040)
Nature of the assay: LTEA_HepaRG_TGFB1: Life Technologies and Expression Analysis (LTEA) Assay for Transforming Growth Factor (TGFB1) Transporter using HepaRG (AID 2283533). Particulars: mRNA level, 48 h; actives raise or lower the signal. A digest of the protocol:
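Differentiated human HepaRG cells in serum-free induction medium were exposed in duplicate for 48 h to eight concentrations (top 100 uM, half-log steps, 0.5% DMSO). TGFB1 mRNA was quantified by qRT-PCR, normalized to ACTB, GAPDH, POLR2A, and fitted bidirectionally against DMSO.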

Read-out in the next assay: TIMP1, TIMP1 (gene 7076)
Nature of the assay: LTEA_HepaRG_TIMP1: Life Technologies and Expression Analysis (LTEA) Assay for TIMP1 using HepaRG (AID 2283534). Particulars: mRNA level, 48 h; actives raise or lower the signal. Summed up: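 Differentiated human HepaRG cells in serum-free induction medium were exposed 48 h to chemicals (8 half-log concentrations, top 100 uM, 0.5% DMSO). TIMP1 mRNA was quantified by TaqMan qRT-PCR, normalized to ACTB/GAPDH/POLR2A; bidirectional fit versus DMSO.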

Read-out in assay [2]: Tumor necrosis factor receptor 1 (TNFRSF1A), TNFRSF1A (gene 7132)
Nature of the assay: LTEA_HepaRG_TNFRSF1A: Life Technologies and Expression Analysis (LTEA) Assay for Tumor necrosis factor receptor 1 (TNFRSF1A) using HepaRG (AID 2283535). To be noted: mRNA level, 48 h; actives raise or lower the signal. A digest of the protocol: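 Differentiated human HepaRG cells were exposed in duplicate for 48 h in serum-free induction medium to eight concentrations (top 100 uM, half-log steps, 0.5% DMSO). TNFRSF1A mRNA was quantified by qRT-PCR, normalized to ACTB, GAPDH and POLR2A, then fitted bidirectionally against DMSO.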

Read-out in assay [3]: Thyroid Hormone Responsive (THRSP), THRSP (gene 7069)
The experiment in a line: LTEA_HepaRG_THRSP: Life Technologies and Expression Analysis (LTEA) Assay for Thyroid Hormone Responsive (THRSP) using HepaRG (AID 2283536). To be noted: mRNA level, 48 h; actives raise or lower the signal. A digest of the protocol:
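Differentiated HepaRG cells treated 48 h in serum-free induction medium with 8 half-log concentrations up to 100 uM (0.5% DMSO), duplicates. THRSP mRNA by TaqMan qRT-PCR normalised to ACTB, GAPDH, POLR2A; bidirectional fit versus DMSO.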

Read-out in assay [4]: UDP glucuronosyltransferase (UGT1A1), UGT1A1 (gene 54658)
The experiment in a line: LTEA_HepaRG_UGT1A1: Life Technologies and Expression Analysis (LTEA) Assay for UDP glucuronosyltransferase (UGT1A1) using HepaRG (AID 2283538). To be noted: mRNA level, 48 h; actives raise or lower the signal. A digest of the protocol:
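Readout is UGT1A1 transcript level by qRT-PCR, normalized to three housekeeping genes, after 48 h chemical treatment of HepaRG cells. Concentrations ran from 100 uM down in half-log steps with 0.5% DMSO, and gain or loss relative to DMSO was fitted.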

Read-out in assay [5]: X-box binding protein 1 (XBP1), XBP1 (gene 7494)
Nature of the assay: LTEA_HepaRG_XBP1: Life Technologies and Expression Analysis (LTEA) Assay for X-box binding protein 1 (XBP1) using HepaRG (AID 2283540). To be noted: mRNA level, 48 h; actives raise or lower the signal. Summed up:
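Differentiated human HepaRG cells in serum-free induction medium were exposed in duplicate for 48 h to eight half-log concentrations up to 100 uM in 0.5% DMSO. XBP1 mRNA was quantified by qRT-PCR, normalised to ACTB, GAPDH and POLR2A, with bidirectional fitting against DMSO.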

Assay [6] can be described thus: LTEA_HepaRG_LDH_cytotoxicity: Cytotoxicity Assessment in the Life Technologies and Expression Analysis (LTEA) Assay (AID 2283563; active means hit-call score of the fitted dose curve at least 0.9, where 1 is the maximum;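 on AC50: LDH activity released into spent culture medium as a marker of cell death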). A digest of the protocol:
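Differentiated human HepaRG cells, plated 48 h beforehand, were switched to serum-free induction medium and exposed for 48 h to eight half-log concentrations (top 100 uM) in 0.5% DMSO. LDH was measured in spent medium; activity was fitted relative to DMSO vehicle.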

Assay [7] in a line: Tanguay_ZF_120hpf_MORT_legacy: (Legacy) Oregon State University Tanguay Lab 120 Hour Post-fertilization zebrafish Assay for Mortality (AID 2283633; active means hit-call score of the fitted dose curve at least 0.9, where 1 is the maximum). A digest of the protocol: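 Dechorionated Tropical 5D wild-type zebrafish embryos, one per well from 6 hpf, were statically exposed at 28C in the dark until 120 hpf (0.64% DMSO final). Mortality was scored as present/absent by brightfield microscopy, fitted positively versus DMSO.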

The nature of assay [8]: Tanguay_ZF_120hpf_YSE_legacy: (Legacy) Oregon State University Tanguay Lab 120 Hour Post-fertilization zebrafish Assay for Yolk Sac Edema (AID 2283634; active means hit-call score of the fitted dose curve at least 0.9, where 1 is the maximum). Summed up: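 Tropical 5D wild-type embryos, dechorionated with pronase at 4 hpf, were exposed singly from 6 hpf to 120 hpf under static, sealed, dark conditions at 28C with 0.64% DMSO final. Yolk sac edema was scored present/absent by brightfield microscopy.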

Read-out in assay [9]: Cellular tumor antigen p53 (Homo sapiens) (UniProt P04637)
Nature of the assay: LTEA_HepaRG_TP53: Life Technologies and Expression Analysis (LTEA) Assay for Tumor Protein P53 (TP53) using HepaRG (AID 2283537). To be noted: mRNA level, 48 h; actives raise or lower the signal. A digest of the protocol: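 TP53 transcript measured by qRT-PCR, normalized to three housekeeping genes, after 48 h treatment of human HepaRG cultures with chemicals from 100 uM downward in half-log steps (0.5% DMSO vehicle, serum-free induction medium). Up- or down-regulation fitted against DMSO.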

The nature of assay [10]: TOX21_p53_BLA_p2_viability: Viability Assessment in the Tox21 HCT-116 p53 Agonism Beta-lactamase Assay, Phase 2 (AID 2283591; active means hit-call score of the fitted dose curve at least 0.9, where 1 is the maximum;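 further: compound exposure lasted 16 h at 37 °C; actives lower the ATP signal meaning cytotoxicity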). A digest of the protocol: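 HCT116 p53-bla cells, 4000/well, dosed after 5 h plating (217-fold dilution of DMSO stocks) and incubated 16 h at 37C. Viability taken as cellular ATP by CellTiter-Glo luminescence after 30 min RT; signal loss marks cytotoxicity.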

Assay [11] deals with Cellular tumor antigen p53 (Homo sapiens) (UniProt P04637). The experiment in a line: TOX21_p53_BLA_p2_ratio: Tox21 HCT-116 p53 Agonism Beta-lactamase Assay, Ratio, Phase 2 (AID 2283592; active means hit-call score of the fitted dose curve at least 0.9, where 1 is the maximum). Summed up: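 HCT116 cells carrying a p53-responsive beta-lactamase reporter were plated, incubated 5 h at 37C, then dosed with compounds in DMSO (217-fold dilution) for 16 h. CCF4-AM substrate was added for 2 h at room temperature; the 460/530 nm emission ratio gave gain-of-signal activity relative to DMSO.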

Assay [12] has the same target. The experiment in a line: TOX21_p53_BLA_p3_ratio: Tox21 HCT-116 p53 Agonism Beta-lactamase Assay, Ratio, Phase 3 (AID 2283596; active means hit-call score of the fitted dose curve at least 0.9, where 1 is the maximum). A digest of the protocol: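 HCT116 p53-bla cells (4000/well) given compound in DMSO (217-fold dilution) after 5 h, incubated 16 h at 37C. CCF4-AM substrate 2 h at room temperature; 460/530 nm emission ratio, gain fitted against DMSO.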
Assay [13] can be described thus: TOX21_p53_BLA_p4_viability: Viability Assessment in the Tox21 HCT-116 p53 Agonism Beta-lactamase Assay, Phase 4 (AID 2283597; active means hit-call score of the fitted dose curve at least 0.9, where 1 is the maximum;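 further: hits lower the luminescence signal meaning cytotoxicity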). Summed up:
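HCT116 p53-bla cells (4000/well) rested 5 h at 37C, then received compounds in DMSO (217-fold dilution) for 16 h at 37C, 5% CO2. CellTiter-Glo was added after the CCF4-AM read, and luminescence was read after 30 min at room temperature.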

In assay [14] the target is Cellular tumor antigen p53 (Homo sapiens) (UniProt P04637). Nature of the assay: TOX21_p53_BLA_p5_ratio: Tox21 HCT-116 p53 Agonism Beta-lactamase Assay, Ratio, Phase 5 (AID 2283599; active means hit-call score of the fitted dose curve at least 0.9, where 1 is the maximum). Summed up:
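HCT-116 p53-bla cells (4000/well) plated 5 h, dosed with compound (217-fold DMSO dilution) for 16 h at 37 C; CCF4-AM substrate 2 h at room temperature. Activity is the 460/530 nm emission ratio (405 nm excitation), fitted in gain-of-signal direction versus DMSO.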

Assay [15] shares this target. The experiment in a line: TOX21_p53_BLA_p4_ratio: Tox21 HCT-116 p53 Agonism Beta-lactamase Assay, Ratio, Phase 4 (AID 2283601; active means hit-call score of the fitted dose curve at least 0.9, where 1 is the maximum). Summed up: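 HCT-116 p53 beta-lactamase reporter cells (4000/well) preincubated 5 h, then compound (217-fold dilution of DMSO stock) for 16 h at 37C. CCF4-AM substrate added 2 h at room temperature; 460/530 nm emission ratio fitted upward versus DMSO.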

Inconclusive results are not listed. Calls of active or inactive are those of the source. How the source made its calls, unless noted: active means hit-call score of the fitted dose curve at least 0.9, where 1 is the maximum; inactive means score below 0.9.

Chain of Cellular tumor antigen p53 (Homo sapiens) (P04637 whole entry, looked up): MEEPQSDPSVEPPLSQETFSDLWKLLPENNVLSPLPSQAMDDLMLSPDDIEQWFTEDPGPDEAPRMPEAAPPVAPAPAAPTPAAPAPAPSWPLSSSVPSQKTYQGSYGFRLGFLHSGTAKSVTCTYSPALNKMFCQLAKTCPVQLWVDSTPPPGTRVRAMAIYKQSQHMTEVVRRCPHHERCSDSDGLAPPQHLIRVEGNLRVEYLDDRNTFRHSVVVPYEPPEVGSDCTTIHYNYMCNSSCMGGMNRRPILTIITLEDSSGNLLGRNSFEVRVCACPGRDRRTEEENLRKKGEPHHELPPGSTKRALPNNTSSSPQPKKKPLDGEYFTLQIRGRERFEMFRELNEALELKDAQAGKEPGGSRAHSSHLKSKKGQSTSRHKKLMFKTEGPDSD

For orientation: AC50 means the concentration at which the activity in the assay is half-maximal. Consider `CCC(C)Nc1c([N+](=O)[O-])cc(C(C)(C)C)cc1[N+](=O)[O-]` (stereo unspecified), for which the outcome was “inactive” in assay [1]; “inactive” with TIMP1, TIMP1 (gene 7076); “inactive” in [2]; “inactive” in [3]; “inactive” in assay [6]; “inactive” in assay [7]. Further, in [8], the molecule was called inactive. The results for the AC50 in assay [4] and in [5] were 13.1 µM (active) and 73.8 µM (active), respectively.

Take `CCCN(CCC)c1c([N+](=O)[O-])cc(C(F)(F)F)cc1[N+](=O)[O-]`: the outcome is “inactive” in assay [1]; “inactive” in the assay with TIMP1, TIMP1 (gene 7076); “inactive” in [2]; “inactive” in assay [3]; “inactive” in assay [5]; “inactive” in [6]. Besides, the outcome in assay [7] and in [8] was inactive. Besides, the AC50 in [4] is 29.2 µM (active).

Consider `O=[N+]([O-])/N=C1\NCCN1Cc1ccc(Cl)nc1`, for which the outcome is “inactive” in assay [1]; “inactive” in the assay with TIMP1, TIMP1 (gene 7076); “inactive” in [4]; “inactive” in [6]; “inactive” in assay [7]; “inactive” in [8]. Moreover, the figures for the AC50 in assay [2], in assay [3] and in assay [5] were 28.1 µM (active), 50 µM (active) and 25.5 µM (active), respectively.

Consider `CCc1ccc(C(=O)NN(C(=O)c2cc(C)cc(C)c2)C(C)(C)C)cc1`, for which the outcome is “inactive” in [1]; “inactive” in the assay with TIMP1, TIMP1 (gene 7076); “inactive” in [2]; “inactive” in assay [9]; “inactive” in [5]; “inactive” in assay [10]. In addition, the outcome in assay [11], in assay [12], in [13], in assay [14], in assay [15] and in assay [7] was inactive. For the same molecule, the AC50 in [3] was 21.5 µM (active); in [4], 12.3 µM (active); in [6], 81.9 µM (active).

As to `Cc1[nH]c(=O)n(C(C)(C)C)c(=O)c1Cl`, the outcome in [1] is “inactive”; with TIMP1, TIMP1 (gene 7076), “inactive”; in assay [2], “inactive”; in [5], “inactive”; in [6], “inactive”; in [7], “inactive”. Further, the molecule was classed as inactive in assay [8]. Also, the concentration at half-maximal activity (AC50) in [3] was 50 µM (active); in assay [4], 31 µM (active).
